# Bioassay records deposited in PubChem BioAssay by several laboratories.
# MPTP block – blocks calcium-induced mitochondrial swelling; isolated mouse mitochondria, Ca2+ swelling absorbance, 30 min; inhibition, % at 10 µM; hit rate 1.4% among 360,000; AID 602449;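 active = inhibition of 50% or more, scaled per plate between neutral and stimulator controls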
# CSC inhib – cancer stem cell inhibition; hit rate 1.1% among 300,000; inhibition, % at 7.5 µM; AID 2717; cancer stem cell-like cells viability, luminescence; in the data active = inhibition above about 75%; tested in HMLE shEcad cells
# Calb FLC – affects C. albicans growth with fluconazole | hit rate 0.57% among 300,000 | growth inhibition, % (no concentration beside the values) | C. albicans CaCi-2 (fluconazole-resistant clinical isolate) + fluconazole, Alamar Blue growth, 48 h;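 active = growth inhibition above about 58% in most replicates, limit read from the data, passing the limit was not always enough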;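 also: all wells also contain fluconazole at 8 µg/ml as a sub-toxic cotreatment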
# Beta apoptosis – blocks beta cell apoptosis; INS-1E cytokine-induced death, ATP luminescence, 48 h; percent of positive-control rescue, neutral wells zero; protection from apoptosis, % (concentration not given with the values); hit rate 0.8% among 300,000;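 active = Every replicate reaches about 75%, or at least half do and their mean reaches it too, limit read from the data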;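 also: higher means more ATP so stronger rescue from cytokine killing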
# Mdm2 MdmX PPI – inhibitors of human Mdm2/MdmX interaction | AID 485346 | inhibition, % at 8 µM | SaOS-2 split-luciferase Mdm2/MdmX complementation, luminescence | hit rate 3% among 330,000 | O15151+Q00987;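 active = inhibition of at least 50% at 8 µM in the primary screen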
# Target sequence (O15151 whole entry, looked up): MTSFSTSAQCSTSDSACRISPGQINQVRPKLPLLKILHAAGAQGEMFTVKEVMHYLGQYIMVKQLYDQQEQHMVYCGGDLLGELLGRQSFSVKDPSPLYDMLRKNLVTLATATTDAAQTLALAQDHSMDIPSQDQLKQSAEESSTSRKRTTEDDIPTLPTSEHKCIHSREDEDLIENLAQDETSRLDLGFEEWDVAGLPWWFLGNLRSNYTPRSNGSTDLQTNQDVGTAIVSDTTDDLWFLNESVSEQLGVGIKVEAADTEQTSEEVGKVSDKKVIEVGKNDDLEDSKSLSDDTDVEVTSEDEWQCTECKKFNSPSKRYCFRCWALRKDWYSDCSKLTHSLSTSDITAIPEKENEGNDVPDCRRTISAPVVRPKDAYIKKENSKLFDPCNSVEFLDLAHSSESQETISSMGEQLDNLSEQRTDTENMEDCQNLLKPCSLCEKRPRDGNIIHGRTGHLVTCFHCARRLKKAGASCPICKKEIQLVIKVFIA
# Target sequence (Q00987 whole entry, looked up): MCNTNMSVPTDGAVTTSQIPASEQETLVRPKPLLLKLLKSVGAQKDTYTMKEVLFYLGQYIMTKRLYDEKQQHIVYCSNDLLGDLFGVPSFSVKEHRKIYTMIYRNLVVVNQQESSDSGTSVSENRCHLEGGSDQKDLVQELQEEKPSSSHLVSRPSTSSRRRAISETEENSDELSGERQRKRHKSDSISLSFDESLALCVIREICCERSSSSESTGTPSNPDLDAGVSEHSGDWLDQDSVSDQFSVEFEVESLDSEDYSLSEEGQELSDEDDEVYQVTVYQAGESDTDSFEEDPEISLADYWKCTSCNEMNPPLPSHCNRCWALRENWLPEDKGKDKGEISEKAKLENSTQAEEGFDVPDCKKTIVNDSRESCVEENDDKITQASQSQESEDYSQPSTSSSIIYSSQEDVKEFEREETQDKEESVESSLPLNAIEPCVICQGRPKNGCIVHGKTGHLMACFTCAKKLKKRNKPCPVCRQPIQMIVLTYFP
# Numbers stand for hits; . = inactive; / = not tested or not shown. Rows were chosen to be rich in hits. Some 4.8% of all compounds tested hit in one or more screens of this group.
SMILES,MPTP block,CSC inhib,Calb FLC,Beta apoptosis,Mdm2 MdmX PPI
CCCCN(C)CCNC(=O)c1cc2c(-c3ccccc3F)nn(C)c2s1,.,.,.,96.7,.
COCCNC(=O)C1(C)Cc2c(-c3ccc4c(c3)OCO4)ccnc2O1 (stereo unspecified),.,/,/,/,/
Cc1cc(Br)c(Cl)cc1NC(=O)CN1C(=O)C2C3CC(c4ccccc4)C(C3)C2C1=O (stereo unspecified),.,79.7,.,.,.
O=c1c(Cl)c(NCc2ccc(F)cc2)cnn1C12CC3CC(CC(C3)C1)C2,.,75.1,.,.,.
c1nc(NCc2ccc3c(c2)OCO3)c2cc(-c3ccc4c(c3)OCCO4)ccc2n1,.,/,/,99.2,.
Cc1ccc(O)c(CNc2cccc3cccnc23)c1,.,.,.,102.4,.
COc1cccc(N2C(=NC(=O)C3CCCCC3)SC3CS(=O)(=O)CC32)c1 (stereo unspecified),.,.,.,.,.
O=C(O/N=C1/CCSc2ccccc21)c1ccc(F)cc1,.,.,117.0,.,.
CCOC(=O)c1c(NC(=O)C(=O)N/N=C/c2ccccc2O)sc2c1CCCCC2,.,82.9,.,.,.
CN(Cc1c(F)cccc1Cl)C(=O)c1cc2ccccc2o1,.,.,.,98.9,.
CC(CN1CCOCC1)OC(=O)c1ccccc1Br (stereo unspecified),.,/,.,.,.
CC1(C(=O)NCc2ccccc2)CSCC(=O)N1CC(F)(F)F (stereo unspecified),.,/,/,/,/
COc1ccccc1/C=C/C(=O)NCC(=O)N/N=C/c1cc(Br)ccc1OC,.,.,.,.,.
COc1cc(C(=O)OCC(=O)Nc2cc(C)on2)ccc1OCc1ccccc1Cl,.,.,.,.,.
C=C(C)c1cccc(C(C)(C)NC(=O)Nc2ccc(C(N)=O)cc2)c1,.,.,83,.,.
Cc1ccc(S(=O)(=O)/N=C2/C=C(Sc3ncn[nH]3)C(=O)c3ccccc32)cc1,.,106.7,/,97.8,/
Cc1ccc(SCC(=O)NC(=O)NC2CCCC2)c(C)c1,.,/,/,/,.
O=C(NC(=S)Nc1ccc(NC(=O)c2cccs2)cc1)c1ccco1,.,.,.,.,.
O=C(O)C12CC3CC(C1)CC(n1ncc(NCc4ccccc4)c(Cl)c1=O)(C3)C2,.,.,.,.,.
O=C(CSc1cccc[n+]1[O-])CSc1cccc[n+]1[O-],.,.,73,/,.
Cc1ccc(C(=O)Nc2cccc3[nH]c(C(F)(F)F)nc23)cc1,.,.,.,78,.
O=C(COc1ccc([N+](=O)[O-])cc1)Nc1ccc(C(=O)NCc2cccnc2)cc1,.,.,.,101.0,.
Cc1ccc(S(=O)(=O)CC(C)N2CCOCC2)c(S(=O)(=O)CC(C)N2CCOCC2)c1 (stereo unspecified),.,.,103,/,.
CCOC(=O)C1=C(N)Oc2cc(O)ccc2C1c1cccc(Cl)c1 (stereo unspecified),.,82,.,.,.
COC(=O)c1ccc(OCC(O)CN2CCN(C(=O)c3ccco3)CC2)c(OC)c1 (stereo unspecified),.,/,.,.,.
SMILES,MPTP block,CSC inhib,Calb FLC,Beta apoptosis,Mdm2 MdmX PPI
O=Cc1ccc(Sc2nnc(-c3ccccc3)o2)c([N+](=O)[O-])c1,.,.,.,.,.
COc1ccc(O)c(/C=N/NC(=S)Nc2cccnc2)c1,.,.,.,76,.
CC(C)=CCOc1ccc2c(C)c(CCC(=O)N3C[C@H]4C[C@@H](C3)c3cccc(=O)n3C4)c(=O)oc2c1C,.,/,/,/,/
COc1ccc(CCNC(=O)NCCc2c[nH]c3ccccc23)cc1OC,.,.,.,.,.
Cc1c(Cc2ccccc2)c(=O)oc2c(O)c(O)ccc12,.,/,108.4,/,.
CCNC(=O)CN(c1ccc(F)cc1)S(=O)(=O)c1ccc2c(c1)OCCO2,.,.,.,/,.
CCN(C(=O)CN(C1=NC2CS(=O)(=O)CC2S1)c1ccc(OC)cc1)c1cccc(C)c1 (stereo unspecified),.,/,/,/,/
O=C(Oc1c(-c2ccccc2)c(=O)n2c3c(cccc13)CC2)c1ccc(Cl)cc1,.,.,.,.,.
CS(=O)(=O)c1sc2nc(-c3cccs3)cc(-c3ccccc3)c2c1N,.,98.7,.,.,.
COc1ccc(CN(CCC(C)C)S(=O)(=O)c2ccccc2Br)cc1,.,/,/,/,.
CC(C)(C)NC(=O)c1oc2ccccc2c1COc1ccccc1,.,.,.,.,.
O=C(O)/C=C/C(=O)Nc1nc(-c2ccc3ccccc3c2)cs1,.,.,.,.,.
COc1ccc2sc(-c3ccc(SC)cc3)c(C#CC(C)(C)O)c2c1,.,105.0,/,.,.
O=C1/C(=C\c2cc(Cl)c(O)c(Cl)c2)SC(=S)N1Cc1ccccc1,.,103.5,.,.,/
CCc1ccc(/C=C2/SC(=S)N(CCCC(=O)Nc3ccccc3C(=O)O)C2=O)cc1,.,.,86,.,.
O=C(NNC(=S)NC(=O)c1ccc(Br)cc1)c1ccc([N+](=O)[O-])cc1,.,.,87.4,.,.
